Measurements from PubChem BioAssay.
Values joined by “and” are separate entries in the source; they are usually repeats but may differ in a detail not shown here. Equal entries are not always repeated. Inconclusive results are not listed. Active and inactive are the calls of the source.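 Rule for the calls, unless noted: active = normalized viability below 100% at a tested concentration; inactive = the rest.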

Experiments:
[1] = Wnt pathway potentiators raising nuclear beta-catenin – imaging, WNT3A-conditioned medium, mouse C2C12, NPC library, primary screen (AID 1117326; in the data active = nuclear beta-catenin stimulation mostly above about 4.2%, no sharp cut-off; inactive = mostly below about 10%); conditions: stronger effect = higher value
[2] = stimulators of insulin release from INS-1E, primary screen, cell-based, 5 mM glucose, NPC library (AID 1117329;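 active = compound raises insulin release from rat beta cells at 5 mM glucose, no numeric limit stated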); conditions: rat INS-1E insulin secretion, at 10 µM, stronger effect = higher value
[3] = growth inhibition of GSK3B-pretreated HCT116 cells – cell-based, CellTiter-Glo, 0.2 to 20 µM (AID 1117336;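 active = compounds lowering colon cancer cell viability after pretreatment blocking the GSK3B kinase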); conditions: HCT116 viability after GSK3B inhibitor, at 20 µM, stronger effect = higher value
[4] = inhibition of endothelial tube formation, primary screen, imaging, VEGF stimulated, CD31 staining, tube area, NPC library (AID 1117340;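 active = compound that reduces growth-factor-driven endothelial tube area in a mixed cell culture, no cutoff stated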); conditions: VEGF-stimulated ADSC/ECFC co-culture, at 10 µM, stronger effect = higher value
[5] = GLP1 release stimulators, primary, NCI-H716, NPC library (AID 1117341;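 active = compound raises GLP1 secretion from the human gut endocrine cells, with no numeric limit stated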); conditions: NCI-H716 cells, at 10 µM, stronger effect = higher value
[6] = HCT116 colon cancer cell growth inhibition, primary screen, CellTiter-Glo luminescence, NPC library (AID 1117342;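 active = compounds that lower survival of HCT116 colon cancer cells in the luminescence readout, no numeric limit stated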); conditions: at 20 µM (top of the series)
[7] = reduced SW480 viability measured with CellTiter-Glo, NPC library, primary (AID 1117343;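 active = compounds that lower viability of the colon cancer cells in the luminescence readout, with no numeric limit stated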); conditions: CellTiter-Glo luminescence; at 20 µM (top of the series) unless noted
[8] = NPC library primary testing for decreased DLD-1 cell viability via CellTiter-Glo (AID 1117346;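 active = compounds that lower survival of DLD-1 colon cancer cells in the luminescence readout, no cutoff given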); conditions: DLD-1 viability, CellTiter-Glo luminescence; at 20 µM (top of the series)
[9] = viability loss in pontine glioma line – cell-based, SU-DIPG-XVII, MIPE5.0, CellTiter-Glo, qHTS, dose response (AID 1347060; cut-off not given, nearly all actives have AC50 up to about 26 µM;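 for AC50: cells exposed to compound for 48 hours before viability readout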); conditions: CellTiter-Glo ATP luminescence
[10] = growth inhibition of DIPG cells – cell-based, MIPE5.0 library, qHTS (AID 1347068; cut-off not given, nearly all actives have IC50 up to about 30 µM;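 for IC50: cells exposed to compound for 48 hours before viability readout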); conditions: SU-DIPG-XXV viability
[11] = drug combination growth inhibition, ovarian cancer – cell-based, oncology-focused library, rucaparib conditional, profiling panel (AID 1508598); conditions: patient-derived ovarian cancer cells, CellTiter-Glo viability, 144 h, stronger effect = lower value
[12] = viability loss in pontine glioma line – cell-based, SU-DIPG-XIII, MIPE4.0, CellTiter-Glo, qHTS, dose response (AID 1347061; cut-off not given, nearly all actives have AC50 up to about 37 µM;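 note: cells exposed to compound for 48 hours before readout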); conditions: CellTiter-Glo ATP luminescence
[13] = viability loss in pontine glioma line – cell-based, SU-DIPG-IV, MIPE4.0, CellTiter-Glo, qHTS, dose response (AID 1347063; cut-off not given, nearly all actives have AC50 up to about 30 µM;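 note: compound exposure lasted 48 hours before the viability readout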); conditions: CellTiter-Glo ATP luminescence
[14] = viability loss with induced miR-34 in A549 – imaging, A549 dox-inducible miR-34, nuclei and caspase counts, primary screen (AID 1347080;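 active = compounds whose cell count with miR-34 switched on is under 0.7 times the count with it off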); conditions: A549 miR-34 inducible, Hoechst nuclei count, 48 h
[15] = MELAS cybrid and Rieske KO viability enhancers – cell-based, MELAS cybrids, Rieske KO mouse fibroblasts, CellTiter-Glo, primary screen (AID 1508586;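 active = mean z-score across replicates of 1.96 or higher in either the MELAS or the Rieske mutant cell line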;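 note: z relative to plate mean and SD of compound and empty wells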); conditions: low glucose
[16] = galactose survival enhancers in mitochondrial complex I cybrids – cell-based, galactose medium, ATP luminescence, primary screen (AID 1645843;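 active = z-score of at least 1.8 in each of two replicates, scored against plate mean and spread of sample wells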;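 note: positive z means more ATP and so rescue of galactose-driven cybrid death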); conditions: complex I mutant cybrid cells, 72 h, stronger effect = higher value

## CNC(=O)c1ccccc1Sc1ccc2c(/C=C/c3ccccn3)n[nH]c2c1
[1]; at 10 µM
  nuclear beta-catenin stimulation: 4.6% (inactive)
[1]; stimulation, at 2 µM
  nuclear beta-catenin stimulation: 7.2%
[2]
  insulin secretion stimulation: 4.65% (inactive)
[3]
  viability decrease: 21% (inactive)
[4]
  tube area decrease: 106% (active)
[5]
  GLP1 secretion stimulation: 1% (inactive)
[6]
  inhibition of viability: 45.5% (inactive)
[7]
  viability decrease (inhibition): 59.2% (active)
[8]
  viability decrease (inhibition): 56.9% (active)
[9]
  AC50: 1.32 µM (active)
[10]
  IC50: 3.72 µM (active)
[11]; at 0.000305 µM, OCI-C5x cells, with rucaparib 10 µM, 100% = cells with rucaparib alone
  viability: 107% (inactive)
[11]; at 0.000305 µM, OCI-C5x cells, without rucaparib
  viability: 114% (inactive)
[11]; at 0.000305 µM, OCI-P5x cells, with rucaparib 20 µM, 100% = cells with rucaparib alone
  viability: 106% (inactive)
[11]; at 0.000305 µM, OCI-P5x cells, without rucaparib
  viability: 95.9% (active)
[11]; at 0.00122 µM, OCI-C5x cells, with rucaparib 10 µM, 100% = cells with rucaparib alone
  viability: 116% (inactive)
[11]; at 0.00122 µM, OCI-C5x cells, without rucaparib
  viability: 110% (inactive)
[11]; at 0.00122 µM, OCI-P5x cells, with rucaparib 20 µM, 100% = cells with rucaparib alone
  viability: 112% (inactive)
[11]; at 0.00122 µM, OCI-P5x cells, without rucaparib
  viability: 93.6% (active)
[11]; at 0.00488 µM, OCI-C5x cells, with rucaparib 10 µM, 100% = cells with rucaparib alone
  viability: 109% (inactive)
[11]; at 0.00488 µM, OCI-C5x cells, without rucaparib
  viability: 110% (inactive)
[11]; at 0.00488 µM, OCI-P5x cells, with rucaparib 20 µM, 100% = cells with rucaparib alone
  viability: 106% (inactive)
[11]; at 0.00488 µM, OCI-P5x cells, without rucaparib
  viability: 98% (active)
[11]; at 0.0195 µM, OCI-C5x cells, with rucaparib 10 µM, 100% = cells with rucaparib alone
  viability: 114% (inactive)
[11]; at 0.0195 µM, OCI-C5x cells, without rucaparib
  viability: 103% (inactive)
[11]; at 0.0195 µM, OCI-P5x cells, with rucaparib 20 µM, 100% = cells with rucaparib alone
  viability: 108% (inactive)
[11]; at 0.0195 µM, OCI-P5x cells, without rucaparib
  viability: 94.2% (active)
[11]; at 0.0781 µM, OCI-C5x cells, with rucaparib 10 µM, 100% = cells with rucaparib alone
  viability: 118% (inactive)
[11]; at 0.0781 µM, OCI-C5x cells, without rucaparib
  viability: 98.3% (active)
[11]; at 0.0781 µM, OCI-P5x cells, with rucaparib 20 µM, 100% = cells with rucaparib alone
  viability: 126% (inactive)
[11]; at 0.0781 µM, OCI-P5x cells, without rucaparib
  viability: 96.6% (active)
[11]; at 0.313 µM, OCI-C5x cells, with rucaparib 10 µM, 100% = cells with rucaparib alone
  viability: 110% (inactive)
[11]; at 0.313 µM, OCI-C5x cells, without rucaparib
  viability: 97.7% (active)
[11]; at 0.313 µM, OCI-P5x cells, with rucaparib 20 µM, 100% = cells with rucaparib alone
  viability: 101% (inactive)
[11]; at 0.313 µM, OCI-P5x cells, without rucaparib
  viability: 87.8% (active)
[11]; at 1.25 µM, OCI-C5x cells, with rucaparib 10 µM, 100% = cells with rucaparib alone
  viability: 112% (inactive)
[11]; at 1.25 µM, OCI-C5x cells, without rucaparib
  viability: 105% (inactive)
[11]; at 1.25 µM, OCI-P5x cells, with rucaparib 20 µM, 100% = cells with rucaparib alone
  viability: 95.4% (active)
[11]; at 1.25 µM, OCI-P5x cells, without rucaparib
  viability: 85.8% (active)
[11]; at 5 µM, OCI-C5x cells, with rucaparib 10 µM, 100% = cells with rucaparib alone
  viability: 110% (inactive)
[11]; at 5 µM, OCI-C5x cells, without rucaparib
  viability: 93.2% (active)
[11]; at 5 µM, OCI-P5x cells, with rucaparib 20 µM, 100% = cells with rucaparib alone
  viability: 107% (inactive)
[11]; at 5 µM, OCI-P5x cells, without rucaparib
  viability: 83% (active)

## Cc1ccccc1C(=O)Nc1ccc(C(=O)N2CCCC(O)c3cc(Cl)ccc32)c(C)c1 (stereo not drawn)
[1]; at 10 µM
  nuclear beta-catenin stimulation: 3.2% (inactive)
[1]; stimulation, at 2 µM
  nuclear beta-catenin stimulation: 1.4%
[2]
  insulin secretion stimulation: 0.15% (inactive)
[3]
  viability decrease: 52.2% (active)
[4]
  tube area decrease: 3.5% (inactive)
[5]
  GLP1 secretion stimulation: 2% (inactive)
[6]
  inhibition of viability: 38.9% (inactive)
[7]
  viability decrease (inhibition): 15.2% (inactive)
[8]
  viability decrease (inhibition): 21.9% (inactive)
[9]
  outcome: inactive
[12]
  outcome: inactive
[13]
  outcome: inactive
[10]
  outcome: inactive
[14]; stronger effect = lower value, cell number ratio, induced over uninduced
  fold change: 0.834 (inactive) and 0.856 (inactive)
[14]; measured here: relative caspase fold change +Dox/-Dox
  fold change: 0.412 and 0.955
[14]; measured here: total cells with miR-34 induction, stronger effect = lower value
  cell count: 8090 and 8960
[14]; measured here: total cells without miR-34 induction
  cell count: 9700 and 10500
[15]; MELAS cybrid survival, CellTiter-Glo 48 h, stronger effect = higher value
  z-score: 0.131 (inactive) and -0.387 (inactive)
[15]; Rieske KO mouse fibroblast survival, CellTiter-Glo 72 h
  z-score: -0.17 and 0.558
[16]
  z-score: 0.835 (inactive)
